Bioassay records from PubChem.
HT1080-NT tox: kills 2HG-producing HT-1080-NT fibrosarcoma cells; HT-1080-NT fibrosarcoma viability, CellTiter-Glo ATP luminescence, 48 h; Potency, µM (series often up to 46.1 µM), without a hit: at the top dose activity, negative = less viability, actives largely listed as cytotoxic; AID 686970; 360,000 compounds, 1.6% hits;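 further: NT is the 2HG producing partner of a matched IDH1 knockdown line; potency means the concentration at half of the fitted maximal effect; 0% = DMSO-treated cells and -100% = media-only wells without cells; nearly all actives have a fitted effect of over 55% in size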
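HT-1080-NT; 750 cells/well; 5% FBS RPMI; 48 h compound, 37 degrees C; CellTiter-Glo luminescence; curve fitting and curve-class assignment.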
DT40 TDP1 no CPT: qHTS for Inhibitors of human tyrosyl-DNA phosphodiesterase 1 (TDP1): qHTS in cells in absence of CPT. DT40 Tdp1-/- hTDP1 cells, no CPT, ATP luminescence, 48 h. Potency, µM (titrated, usually from 46.2 µM), without a hit: at the highest dose activity change, negative = growth inhibition, hits mostly inhibitors. 420,000 compounds, 15% hits. AID 686978, 2013; further: potency means the concentration at half of the fitted maximal effect; nearly all actives have a fitted effect of over 55% in size
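DT40 Tdp1-/-;hTDP1 cells, no CPT (DMSO vehicle only), 400 cells/well; compounds pin-transferred; ≥48 hr, 37 °C; CellTiter-Glo 30 min RT dark, luminescence read.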
TDP1 cell CPT: growth inhibition of DT40 Tdp1-/-;hTDP1 cells with camptothecin (screen for TDP1 inhibitors); 420,000 compounds, 12% hits; chicken DT40 Tdp1-/-;hTDP1 cells + 20 nM CPT, ATP luminescence, 48 h; Potency, µM (highest dose often 46.2 µM), without a hit: top-dose activity change, negative = growth inhibition, hits mostly inhibitors; further: potency means the concentration at half of the fitted maximal effect; nearly all actives have a fitted effect of over 55% in size
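Chicken DT40 Tdp1-/- cells complemented with human TDP1, 400 cells/well, exposed to compounds plus 20 nM camptothecin for at least 48 h at 37 C; viability read as ATP content by CellTiter-Glo luminescence.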
IL1B secr inh: inhibitors of inflammasome signaling (IL-1 beta secretion); activity change, % at 57.5 µM; 360,000 compounds, 4.7% hits; THP-1 LPS/ATP IL-1B secretion, AlphaLISA, 16 h; active compounds read low; in the data active means activity change below about -50%; inconclusive means mostly about -30% to -49%
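Secreted IL-1B measured by AlphaLISA bead assay after 16 h compound exposure of THP-1 cells; compounds (final up to 57.5 uM) added 1 h before LPS (250 ng/mL) and ATP (1.25 mM) stimulation; lower signal means less secretion.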
HT1080 IDH1KD tx: kills HT-1080 cells with IDH1 knockdown. HT-1080 IDH1 knockdown viability, ATP luminescence, 48 h. Potency, µM (doses to about 46.1 µM), without a hit: top-dose activity, negative = toxicity, most hits filed as cytotoxic. 360,000 compounds, 2% hits;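 further: potency means the concentration at half of the fitted maximal effect; 0% = DMSO wells and -100% = cell-free medium wells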
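Viability of IDH1-knockdown HT-1080 fibrosarcoma cells was assessed by CellTiter-Glo after 48 h at 37 °C with titrated compound; concentration-effect curves were classified by fit quality and response size.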
Starred values were filed as active, the others as inactive; u = inconclusive; x = not tested or not shown; ! = not confirmed by another sample; [ ] = another dose, or the depositor's remark. In the library only some 19% were active in any assay of this set; here they are far more common. Unless noted, the call rests on the fitted dose curve; in most records, active means well fitted curve in the direction sought with a large enough effect; inconclusive means small, poorly fitted or top-dose-only effect, or another doubt; inactive means no such curve, though single readings can be large; an effect the other way counts as inactive or inconclusive. Unless noted, on the % scale 0 is the no-effect control and ±100 the full control effect.

SMILES	HT1080-NT tox	DT40 TDP1 no CPT	TDP1 cell CPT	IL1B secr inh	HT1080 IDH1KD tx
COC(=O)C1=C(c2ccccc2OCc2ccccc2)C[C@@H]2CC[C@H]1N2C(=O)NCc1ccc(Br)cc1	-3.7%	u	u	u	-2.3%
COc1ccc(NC(=O)c2cn(CCC#N)nc2-c2ccccc2)cc1	16.1%	-20.1%	-9.5%	-6.2	5.7%
COc1ccc(C2/C=C\CN(C(=O)Oc3ccc(C(F)(F)F)cc3)CC(=O)N2Cc2ccc(F)cc2)cc1 (centres undefined)	-9.8%	u	u	52.9	-3.5%
O=c1[nH]c(=O)n(-c2ccc(F)cc2)c(O)c1C=Nc1ccccc1N1CCCC1	10.5%	u	u	19.6	4.1%
Cc1cc(C)c(N)cc1C	21.8%	u	-12.3%	4.0	7.1%
COc1ccc(N2C(=O)/C(=C/c3ccc(C)o3)C(=O)NC2=S)c(OC)c1	7.6%	u	20.6µM*	8.6	-3.7%
CC(C)c1onc(C(=O)N2CCC3(CC2)OCCO3)c1[N+](=O)[O-]	7.0%	20.6%	-4.8%	10.4	11.2%
CN(C)S(=O)(=O)c1ccc(C(=O)NCCSc2c(-c3ccccc3)[nH]c3ccccc23)cc1	x	6.51µM*	6.51µM*	x	x
COc1ccc(CCNCc2ccccc2F)cc1	0.0%	-2.8%	-24.9%	u	9.0%
O=C(COc1ccc(Cl)cc1)N1CCN(C/C=C/c2ccccc2)CC1	6.8%	u	u	-75.4*	-3.1%
NCCNc1ccc([N+](=O)[O-])c2cccnc12	-27.7%	20.6µM*	u	-28.3	-24.7%
COC(=O)C1=C(c2ccccc2OCc2ccccc2)C[C@@H]2CC[C@H]1N2C(=O)NCc1cccc(C(F)(F)F)c1	-17.2%	16.4µM*	u	-9.5	-9.7%
COc1cc(/C=N/NC(=O)CN2CC(c3ccccc3)CC2=O)ccc1OC(=O)N(C)C (centres undefined)	3.6%	-12.2%	-6.0%	u	-20.6%
CC[C@H](C)C(=O)O[C@H]1C[C@H](O)C=C2C=C[C@H](C)[C@H](CC[C@@H](O)C[C@@H](O)CC(=O)O)[C@H]21	x	-26.7%	u	x	x
O=C1CCN(C(=O)CNC(=O)Cc2ccccc2)CC1	5.9%	1.2%	17.1%	16.2	4.7%
CN(C)c1ccc(CN2CCc3nc(N4CCN(c5ccccn5)CC4)ncc3C2)cc1	x	20.6µM*	20.6µM*	x	x
CN(C)C(=O)Oc1ccc(C(=O)c2ccccc2)cc1	1.0%	-7.5%	-5.5%	-5.7	0.0%
COc1ccc(C=C(C#N)c2ccc(OC)cc2)cc1	-0.6%	u	u	-57.5*	-11.4%
CCCCOc1ccc(C(=O)NCC(=O)N2CCN(C/C=C/c3ccccc3)CC2)cc1	-10.4%	16.4µM*	u	23.2	-17.9%
COc1ccccc1N1C(=O)CC(=O)NC1=O	0.3%	2.3%	-1.4%	4.8	-1.7%
O=C(Nc1ccc(Cl)cc1)Nc1ccc(Cl)c(Cl)c1	u	2.91µM*	4.61µM*	-87.3*	u
CCCN1CCCc2cc(CN)ccc21	u	18.4µM*	9.2µM*	46.7	u
C=CCOc1c(Cl)cc(CNc2ccc3[nH]c(=O)[nH]c3c2)cc1OC	u	u	13µM*	0.0	u
Cc1cccc(Cn2c(=O)n(CC3CCC(C(=O)N4CCC(C)CC4)CC3)c(=O)c3sccc32)c1 (centres undefined)	x	16.4µM*	20.6µM*	x	x
NCCCC[C@H](N[C@@H](CCc1ccccc1)C(=O)O)C(=O)N1CCC[C@H]1C(=O)O	u	u	-2.0%	4.6	-0.4%
SMILES	HT1080-NT tox	DT40 TDP1 no CPT	TDP1 cell CPT	IL1B secr inh	HT1080 IDH1KD tx
COc1ccc(-n2c(/C=C\c3ccccc3F)nc3ccccc3c2=O)c(OC)c1	x	23.1µM*	14.6µM*	x	x
CC(=O)OC1N=C(c2ccccc2)c2cc(C)ccc2NC1=O (centres undefined)	1.2%	u	-8.9%	-10.7	-0.4%
CC(=O)OCC12CC(OC(=O)CC(C)C)C(C)=CC1OC1C(O)C(OC(C)=O)C2(C)C12CO2 (centres undefined)	0.259µM*	0.0231µM*	0.0231µM*	-83.2*	x
O=c1[nH]c2ccccc2n1C1CCN(C(c2ccccc2OC(F)(F)F)c2nnnn2-c2ccc3c(c2)OCCO3)CC1 (centres undefined)	u	4.61µM*	7.31µM*	-55.7*	23.1µM*
CCC1(CCC(C)C)C(=O)NC(=O)NC1=O	x	-28.1%[92.5 µM]	u	x	x
CCCc1ccc(OCC(=O)Nc2ccc(Cl)cc2C(=O)c2ccccc2)cc1	x	-20.0%	-18.6%	x	x
C=C1[C@@H](OC(C)=O)[C@]23C[C@@H]1[C@@H](OC(C)=O)CC2[C@]12C4C[C@H]3[C@H]1N(CC)C[C@]4(C)CC[C@@H]2O (some centres undefined)	-2.2%	-12.8%	2.0%	-11.6	1.8%
C[C@]12CCC3C(CC[C@H]4C[C@H](OC(=O)c5cccnc5)CC[C@]34C)C1CCC2=O (some centres undefined)	-6.3%	23.1µM*	u	20.6	-11.7%
O=C(OCC1OC(n2cnc3c(N(C(=O)c4ccccc4)C(=O)c4ccccc4)ncnc32)C(O)C1F)c1ccccc1 (centres undefined)	u	u	u	38.3	u
O=C1Nc2ccccc2C(c2ccccc2)=NC1O (centres undefined)	-0.5%	-7.6%	u	2.9	0.0%
CCCCC(CC)COP(=O)(OCC(CC)CCCC)OCC(CC)CCCC (centres undefined)	u	u	u	-72.4*	-4.2%
Cc1ccc(-n2c(CNCc3ccc(F)cc3)nc3ccccc3c2=O)cc1	7.6%	-22.2%	u	5.6	-0.8%
O=C(C[C@@H]1C[C@@H]2c3cc(NS(=O)(=O)c4ccc(F)cc4)ccc3O[C@@H]2[C@H](CO)O1)N1CCc2ccccc2C1	16.2%	-21.6%	u	-25.0	-10.8%
N#CSCC(=O)N1c2ccccc2CCc2ccccc21	u	7.31µM*	5.8µM*	-51.2*	23.1µM*
